Assay results from PubChem BioAssay AID1671202 (University of Kansas High Throughput Screening Laboratory, 2021).
Screen size: about 190,000 compounds; about 6,900 (3.6%) were called active. Cut-off read from the data, not from the text of the source: active = inhibition above about 50%; inactive = the rest. The full list was thinned out, with actives kept by preference.

biological target: Huntingtin (Homo sapiens) (UniProt P42858); test: mutant huntingtin-calmodulin interaction inhibitors – biochemical, AlphaScreen, primary screen (AID 1671202); conditions: AlphaScreen His-mHTT/GST-CaM binding, luminescence; at 15 µM, stronger effect = higher value;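 note: 0% = both proteins with DMSO and 100% = one protein alone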
Sequence (P42858 whole entry, looked up, stated change not applied): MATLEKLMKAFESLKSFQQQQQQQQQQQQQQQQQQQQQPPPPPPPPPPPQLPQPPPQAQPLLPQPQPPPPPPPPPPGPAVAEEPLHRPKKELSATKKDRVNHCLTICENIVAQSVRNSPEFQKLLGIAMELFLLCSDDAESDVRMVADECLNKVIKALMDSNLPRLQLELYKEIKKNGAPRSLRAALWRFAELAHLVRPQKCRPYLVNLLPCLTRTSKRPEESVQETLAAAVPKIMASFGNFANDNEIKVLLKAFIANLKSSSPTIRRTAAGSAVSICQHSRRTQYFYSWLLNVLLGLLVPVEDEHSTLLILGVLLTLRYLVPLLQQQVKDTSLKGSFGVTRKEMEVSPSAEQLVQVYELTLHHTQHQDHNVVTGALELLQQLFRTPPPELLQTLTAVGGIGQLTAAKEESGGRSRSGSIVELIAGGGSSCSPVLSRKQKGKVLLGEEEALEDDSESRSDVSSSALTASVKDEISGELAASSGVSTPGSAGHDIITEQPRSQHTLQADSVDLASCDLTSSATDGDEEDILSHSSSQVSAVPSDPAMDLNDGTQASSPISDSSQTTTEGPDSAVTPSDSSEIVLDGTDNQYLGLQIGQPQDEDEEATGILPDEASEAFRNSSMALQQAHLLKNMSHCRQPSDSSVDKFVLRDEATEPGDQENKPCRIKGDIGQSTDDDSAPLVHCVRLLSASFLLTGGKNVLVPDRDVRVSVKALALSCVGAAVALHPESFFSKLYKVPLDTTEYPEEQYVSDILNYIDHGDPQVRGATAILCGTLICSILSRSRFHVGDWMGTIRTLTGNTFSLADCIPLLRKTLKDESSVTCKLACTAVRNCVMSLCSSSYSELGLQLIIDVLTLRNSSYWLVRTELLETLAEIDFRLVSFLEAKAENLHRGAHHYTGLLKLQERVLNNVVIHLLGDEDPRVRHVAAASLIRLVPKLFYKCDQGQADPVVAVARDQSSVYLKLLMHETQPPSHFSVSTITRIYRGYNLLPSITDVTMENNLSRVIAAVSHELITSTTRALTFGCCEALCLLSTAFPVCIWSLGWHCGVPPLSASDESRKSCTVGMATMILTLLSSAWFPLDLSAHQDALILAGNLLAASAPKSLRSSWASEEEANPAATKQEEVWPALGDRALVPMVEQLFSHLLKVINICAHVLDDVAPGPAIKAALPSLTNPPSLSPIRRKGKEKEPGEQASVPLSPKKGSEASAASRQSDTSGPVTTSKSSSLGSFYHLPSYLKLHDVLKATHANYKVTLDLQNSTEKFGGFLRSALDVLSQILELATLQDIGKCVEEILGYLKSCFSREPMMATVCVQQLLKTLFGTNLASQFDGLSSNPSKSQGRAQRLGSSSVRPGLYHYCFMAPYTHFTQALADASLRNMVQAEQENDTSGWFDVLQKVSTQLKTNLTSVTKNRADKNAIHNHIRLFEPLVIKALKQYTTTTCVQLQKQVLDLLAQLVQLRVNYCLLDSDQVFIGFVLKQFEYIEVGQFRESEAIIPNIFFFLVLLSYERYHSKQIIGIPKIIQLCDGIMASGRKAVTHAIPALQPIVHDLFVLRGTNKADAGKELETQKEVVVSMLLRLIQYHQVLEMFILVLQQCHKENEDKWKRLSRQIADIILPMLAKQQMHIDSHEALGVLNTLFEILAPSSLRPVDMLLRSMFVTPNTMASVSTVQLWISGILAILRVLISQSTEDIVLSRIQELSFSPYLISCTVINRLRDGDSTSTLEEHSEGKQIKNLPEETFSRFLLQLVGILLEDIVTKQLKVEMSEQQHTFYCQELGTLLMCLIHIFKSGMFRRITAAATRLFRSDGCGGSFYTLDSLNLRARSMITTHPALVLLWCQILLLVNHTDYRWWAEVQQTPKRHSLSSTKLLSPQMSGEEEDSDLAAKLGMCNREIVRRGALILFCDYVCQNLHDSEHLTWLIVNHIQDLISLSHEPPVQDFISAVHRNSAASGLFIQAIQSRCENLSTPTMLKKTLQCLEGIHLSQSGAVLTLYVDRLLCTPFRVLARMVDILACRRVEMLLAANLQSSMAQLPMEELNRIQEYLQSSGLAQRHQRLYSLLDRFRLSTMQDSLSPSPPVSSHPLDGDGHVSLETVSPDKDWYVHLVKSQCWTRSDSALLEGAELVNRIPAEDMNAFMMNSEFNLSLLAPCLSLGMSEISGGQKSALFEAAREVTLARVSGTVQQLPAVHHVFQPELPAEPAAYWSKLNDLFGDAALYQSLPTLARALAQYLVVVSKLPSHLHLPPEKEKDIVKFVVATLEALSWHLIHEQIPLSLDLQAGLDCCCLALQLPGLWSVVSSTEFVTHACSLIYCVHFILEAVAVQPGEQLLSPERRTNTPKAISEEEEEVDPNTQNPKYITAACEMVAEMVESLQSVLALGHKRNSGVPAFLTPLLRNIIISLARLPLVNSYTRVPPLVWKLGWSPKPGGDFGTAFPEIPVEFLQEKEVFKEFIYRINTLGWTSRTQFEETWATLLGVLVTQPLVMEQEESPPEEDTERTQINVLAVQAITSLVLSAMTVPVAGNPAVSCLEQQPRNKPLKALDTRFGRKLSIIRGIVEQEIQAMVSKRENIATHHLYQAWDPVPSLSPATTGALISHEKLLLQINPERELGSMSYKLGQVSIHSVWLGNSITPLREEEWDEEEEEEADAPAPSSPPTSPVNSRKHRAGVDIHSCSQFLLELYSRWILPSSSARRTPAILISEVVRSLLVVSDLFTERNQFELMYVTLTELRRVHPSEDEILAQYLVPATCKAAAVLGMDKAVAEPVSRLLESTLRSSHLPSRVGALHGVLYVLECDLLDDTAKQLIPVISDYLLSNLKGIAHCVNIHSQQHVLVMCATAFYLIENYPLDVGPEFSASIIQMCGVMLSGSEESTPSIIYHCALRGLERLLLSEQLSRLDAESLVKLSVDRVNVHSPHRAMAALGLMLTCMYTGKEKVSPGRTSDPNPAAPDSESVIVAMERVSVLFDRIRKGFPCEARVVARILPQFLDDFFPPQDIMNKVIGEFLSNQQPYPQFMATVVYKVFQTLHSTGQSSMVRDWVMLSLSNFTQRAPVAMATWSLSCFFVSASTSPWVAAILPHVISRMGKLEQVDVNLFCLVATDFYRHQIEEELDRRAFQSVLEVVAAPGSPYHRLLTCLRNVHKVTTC

Compound | inhibition
COc1cccc(C2Nc3ccc(C(=O)O)cc3C3C=CCC32)c1OC (stereo not given) | 15% (inactive)
CN(C)c1ccc(/C=C/CN2CCN(c3ccccc3F)CC2)cc1 | 72.5% (active)
CCCCC[C@H](C)N1C[C@@H](COCc2ccccc2)Oc2cc(N3CCC[C@@H]3CO)ccc2S1(=O)=O | 3.5% (inactive)
COc1cccc(C2CC(c3cc(Br)ccc3F)n3nnnc3N2)c1 (stereo not given) | 4.06% (inactive)
COc1ccc(NC(=O)c2cc(S(=O)(=O)NCCc3ccc(Cl)cc3)ccc2F)cc1 | 20% (inactive)
CC1=C(C(=O)Nc2cccnc2)C(c2ccccn2)n2nc(SCc3ccccc3)nc2N1 (stereo not given) | 5% (inactive)
COCCN1CCC(N2CCCN(C(=O)c3ccc(C)c(F)c3)CC2)C1=O (stereo not given) | 7.8% (inactive)
CC(C)SCC(=O)Nc1nc(CC(=O)O)cs1 | 1.9% (inactive)
CSc1ccc(N2CC(c3nnc(NC(=O)Cc4ccccc4C)o3)CC2=O)cc1 (stereo not given) | 68.1% (active)
O=C(NCc1ccc2c(c1)OCO2)c1cc2c(s1)CCN(C(=O)c1ccc(F)cc1)C2 | 1.84% (inactive)
Cc1ccccc1OCC(=O)Nc1nnc(C2CC(=O)N(c3ccccc3)C2)o1 (stereo not given) | -0.23% (inactive)
COCCNC(=O)N1CCCC2(C1)Nc1ccccc1NC2=NCc1ccccc1 (stereo not given) | 97.7% (active)
COc1ccc(C(=O)CSc2nc(N)cc(=O)[nH]2)cc1[N+](=O)[O-] | 3.7% (inactive)
Cc1ccc2c(c1)C(=O)NC1(CCN(C(=O)C3CCC3)CC1)N2 | 3.5% (inactive)
CCN1C(=Cc2cc[n+](-c3ccccc3)cc2)C=Cc2ccccc21 | 65% (active)
O=C(CN1C(=O)S/C(=C\c2ccccc2)C1=O)Nc1ccccc1Cl | -5% (inactive)
Oc1c(C(Nc2ccccn2)c2cccnc2)ccc2cccnc12 (stereo not given) | 100% (active)
CCN1c2ccc(C)cc2C(=O)NC12CCN(C(=O)c1cccc(C)c1)CC2 | -2.5% (inactive)
COc1ccc(C2CC(O)(C#Cc3ccccc3)C(C)C(c3ccc(OC)cc3)N2)cc1 (stereo not given) | 100% (active)
COc1ccc(-n2ncc3c(N4CCc5ccccc54)ncnc32)cc1 | 11% (inactive)
COc1cc(C=Nc2oc(C)c(C)c2C#N)ccc1O | 6% (inactive)
COc1ccccc1C(CCNCc1ccccc1)c1ccc2c(c1)OCO2 (stereo not given) | 47.4% (inactive)
CC(C)Oc1ccccc1OCCNCc1ccco1 | -1.4% (inactive)
O=C(NCc1ccc(Cl)cc1)c1ccc2ncnc(N3CCOCC3)c2c1 | -1.3% (inactive)

Compound | inhibition
O=C(NCc1cccs1)C1CCc2sc(C(=O)N3CCCCC3)cc2C1 (stereo not given) | 3.05% (inactive)
COc1ccc(-c2ncc3c(n2)CCN(C(=O)c2cccc(OC)c2)C3)cc1 | 11.1% (inactive)
COc1ccc(C=C2Oc3c(ccc4c3CN(Cc3ccc(OC)c(OC)c3)CO4)C2=O)cc1OC | 44% (inactive)
COc1cccc(C2CC(c3ccc(C)cc3C)=NC3(CCN(C(C)=O)CC3)N2)c1O (stereo not given) | 7.51% (inactive)
CCc1ccccc1NC(=O)c1cc2n(n1)CCCN(Cc1ccc(F)cc1)C2=O | -3.32% (inactive)
O=C(NCC1CCCO1)N1CCc2nc3cc(-c4ccccc4Cl)[nH]n3c(=O)c2C1 (stereo not given) | 5.22% (inactive)
COc1ccc(N=Cc2cc(Cl)cc(Cl)c2O)cc1OC | 4% (inactive)
CC(C)(C)c1ccc(C(=O)Nc2nc3ccc(S(C)(=O)=O)cc3s2)cc1 | -2% (inactive)
COc1ccc(Br)cc1C=C(NC(=O)c1cc(OC)c(OC)c(OC)c1)C(=O)N1CC2CC(C1)c1cccc(=O)n1C2 (stereo not given) | 73.4% (active)
Cc1nc(-c2ccccc2)oc1CC(=O)NCCN1CCCCCC1 | 100% (active)
CCOc1ccc(C2C3=C(CC(C)(C)CC3=O)Nc3ncnn32)cc1 (stereo not given) | -2.23% (inactive)
COc1ccc(/C=C2\N=C(c3ccc(Cl)c([N+](=O)[O-])c3)OC2=O)cc1OC | 7% (inactive)
Cc1ccc(NC(=O)N2CCC3(CC2)Nc2cc(F)ccc2-n2cccc23)c(Cl)c1 | 31.9% (inactive)
O=C1C2CC(Br)C(Br)CC2C(=O)N1c1ccc([N+](=O)[O-])cc1 (stereo not given) | 0% (inactive)
COc1ccc(C2C=C(c3ccc(C)cc3)Nc3nnnn32)cc1 (stereo not given) | -16% (inactive)
COc1cc(/C=C2\SC(=N)N(c3ccccc3OC)C2=O)ccc1O | 36% (inactive)
Oc1cccc(N=Cc2cc(Cl)cc(Cl)c2O)c1 | 98% (active)
O=C(c1ccccc1)c1cc(S(=O)(=O)C(F)(F)F)ccc1[N+](=O)[O-] | 34% (inactive)
Cn1c(C(=O)NCc2ccco2)cc2c1CCN(Cc1ccc(F)cc1)C2 | 40.4% (inactive)
COc1cccc2cc(-c3nc(-c4ccc5c(c4)OCO5)cs3)c(=O)oc12 | -9% (inactive)
Cc1ccccc1NC(=O)CSc1nnc(-c2ccco2)n1C | 1% (inactive)
CN(C)C(CNC(=O)Nc1ccc(Cl)cc1)c1ccco1 (stereo not given) | -16% (inactive)
Cc1c(C)n(Cc2ccccc2)c2ccc(C(=O)N3CCN(C(=O)c4ccccc4)CC3)cc12 | 99% (active)
O=C(/C=C/c1ccco1)Nc1c2c(nn1-c1ccc(Cl)cc1)CSC2 | 98% (active)

Compound | inhibition
Cc1ccccc1NC(NC(=O)c1cccc([N+](=O)[O-])c1)C(Cl)(Cl)Cl (stereo not given) | 48% (inactive)
COc1ccc(S(=O)(=O)CCC(=O)Nc2ccccc2C(F)(F)F)cc1 | 1% (inactive)
CCOc1ccc(C(=O)Nc2cc([N+](=O)[O-])ccc2C)cc1 | -0.3% (inactive)
c1ccc(Nc2nc(-c3ccncc3)cs2)nc1 | 18% (inactive)
CC1CCN(CC(O)COC2CC3CCC2(C)C3(C)C)CC1 (stereo not given) | -1.1% (inactive)
Cc1ccc(NC(=O)CN2C(=O)C(c3ccc(Cl)cc3)=NC2(C)C)cc1 | -11.7% (inactive)
O=C(NC(C(=O)N1CCCCC1)C12CC3CC(CC(C3)C1)C2)c1ccc(F)cc1 (stereo not given) | 2.5% (inactive)
CC(=O)N1c2c(cc(Br)cc2S(=O)(=O)Nc2cccc([N+](=O)[O-])c2)CC1C (stereo not given) | 6% (inactive)
O=C(CSc1nnc(-c2ccco2)c(-c2ccco2)n1)Nc1ccc(Br)cc1 | 79% (active)
Fc1cnc(N2CCOCC2)nc1NCc1ccccc1 | 0.7% (inactive)
CN(C)c1ccc(-c2ccc3nc(C(=O)N4CCCC4)cn3c2)cc1 | 97.2% (active)
O=C(Cc1ccccc1F)N1CCOc2ccccc2C1 | 0.06% (inactive)
CC(C)(CCl)C(=O)N1CCN(c2cc(Oc3ccc(F)c(F)c3)ncn2)CC1 | 6.2% (inactive)
CCSc1nc2ccccc2c(=O)n1C | -11.7% (inactive)
Cc1ccccc1N1CCN(C/C=C/c2ccccc2[N+](=O)[O-])CC1 | 35.9% (inactive)
O=C(CCC(=O)N1CC2CCCN2c2ccccc21)NCCCN1CCCCC1 (stereo not given) | 7.41% (inactive)
O=C(Nc1cc(F)ccc1F)C(c1ccccc1)n1cccc1 (stereo not given) | 42.3% (inactive)
COc1ccccc1NC(=O)c1cc(S(=O)(=O)NCc2ccccc2Cl)ccc1F | -3% (inactive)
COc1ccc(C2=NN3COc4ccc(Br)cc4C3C2)cc1 (stereo not given) | 34% (inactive)
Cc1[nH]nc(-c2ccc(S(=O)(=O)N3CCC(N4CCCCC4)CC3)s2)c1C | 7.48% (inactive)
CNC(=O)N1CCCC(c2cccc(C(=O)NCc3ccccc3C(F)(F)F)c2)C1 (stereo not given) | -2.02% (inactive)
Cc1ccc(-c2ccc(CN3C(C(C)C)C(=O)N(Cc4cn(CCC5OCCO5)nn4)CCS3(=O)=O)cc2)cc1 (stereo not given) | 14.9% (inactive)
CCCCOc1ccc(C(=O)Nc2nnc(-c3ccncc3)o2)cc1 | 40.2% (inactive)
O=C1C(Nc2cccc(Cl)c2)=C(N2CCOCC2)C(=O)c2ccccc21 | 59% (active)

Compound | inhibition
COc1ccc(CC(=O)Nc2ccccc2F)cc1 | 0.5% (inactive)
CCOC(=O)C1CCc2sc(NC(=O)Cn3nc(C)cc3C)nc21 (stereo not given) | -9.9% (inactive)
O=C1/C(=C/c2ccc3c(c2)OCO3)CCC/C1=C\c1ccc2c(c1)OCO2 | 58% (active)
Cc1cccc(-n2nc3c(c2NC(=O)C2CC2)CSC3)c1C | 8% (inactive)
CCOC(=O)c1ccc(Oc2coc3c4c(ccc3c2=O)OCN(C2CCS(=O)(=O)C2)C4)cc1 (stereo not given) | 6.6% (inactive)
COc1cc(Cl)ccc1C(=O)N1CCC(c2nc(CCNC(C)=O)cs2)CC1 | 5.03% (inactive)
O=C1CCN(Cc2ccccc2)CCN1[C@H](CSc1ccccc1)c1ccccc1 | 98.8% (active)
COc1ccc(NC(=O)C2CCN(c3cnn(C)c(=O)c3)CC2)c(OC)c1 | 36.1% (inactive)
N#Cc1ccc(C(=O)N2CCCC(c3ccnc(Nc4ccccc4)n3)C2)cc1 (stereo not given) | -5.02% (inactive)
O=C(NCc1ccc2[nH]c3c(c2c1)CCCC3)C1CC1 | 7.3% (inactive)
CC(C)(C)CC(=O)N1CC(C(=O)NC2CC2)C(c2ccc(F)cc2)C1 (stereo not given) | -0.9% (inactive)
COc1cccc(CN2CCOCC2)c1OC | -5.1% (inactive)
O=C(c1cccc(Cl)c1)N1CCN(Cc2ccccc2)CC1 | 4.6% (inactive)
COc1ccc(-c2csc(/C(C#N)=C/Nc3cccc([N+](=O)[O-])c3)n2)cc1 | -1% (inactive)
CC(C)(C)C(=O)NCCC(O)C1CC1 (stereo not given) | -4% (inactive)
CCOc1ccc(-n2c(SCC(=O)NC3CCCCC3)nc3n[nH]c(C)c3c2=N)cc1 | 10% (inactive)
O=C(c1ccc([N+](=O)[O-])cc1)N1CCN(c2cccc(Cl)c2)CC1 | 13.1% (inactive)
COc1cc(OC)c(C2Oc3ccccc3C3CC(c4cccs4)=NN32)cc1OC (stereo not given) | 52% (active)
c1ccc(-c2n[nH]c(C3CCCN(Cc4ccccn4)C3)n2)cc1 (stereo not given) | 100% (active)
O=C(Nc1c2c(nn1-c1ccc(Cl)cc1)CSC2)c1cccc([N+](=O)[O-])c1 | -9% (inactive)
O=C1CC[C@H](O)CCN1[C@H](CSc1ccc(Br)cc1)Cc1ccccc1 | 24.2% (inactive)
CCOc1cccc2c1OC(c1ccc(OC)c(OC)c1)N1N=C(c3ccco3)CC21 (stereo not given) | 45% (inactive)
O=C1c2ccccc2-c2onc3c(N4CCCC4)ccc1c23 | 64% (active)
